According to ChEMBL document CHEMBL4296183, “CO-ADD screening of NIH NCI Natural Product Set III” (2020):
For part of these data: Entries with a potency or affinity are not part of this list.

What was measured:
[1] = system: Staphylococcus aureus; test: Antibacterial activity against Staphylococcus aureus MRSA ATCC 43300 (CO-ADD:GP_020); MIC in CAMBH media using NBS plates, by Resazurin F(560/590); assay type: functional; conditions: Concentration 20 uM, ASSAY_TEST Inhibition of Bacterial Growth, detection method Resazurin, Fluorescence (ex560/em590), MEDIA CAMHB, plate type 384well, CORNING #3640, time 18 hr
[2] = system: Acinetobacter baumannii; test: Antibacterial activity against Acinetobacter baumannii ATCC 19606 (CO-ADD:GN_034); MIC in CAMBH media using NBS plates, by Resazurin F(560/590); assay type: functional; conditions: Concentration 20 uM, ASSAY_TEST Inhibition of Bacterial Growth, detection method Resazurin, Fluorescence (ex560/em590), MEDIA CAMHB, plate type 384well, CORNING #3640, time 18 hr
[3] = system: Escherichia coli; test: Antibacterial activity against Escherichia coli ATCC 25922 (CO-ADD:GN_001); MIC in CAMBH media using NBS plates, by Resazurin F(560/590); assay type: functional; conditions: Concentration 20 uM, ASSAY_TEST Inhibition of Bacterial Growth, detection method Resazurin, Fluorescence (ex560/em590), MEDIA CAMHB, plate type 384well, CORNING #3640, time 18 hr
[4] = system: Klebsiella pneumoniae; conditions: Concentration 20 uM; ASSAY_TEST Inhibition of Bacterial Growth; detection method Absorption (OD600); MEDIA CAMHB; plate type 384well; NBS; CORNING #3640; time 18 hr
[5] = system: Candida albicans; conditions: 20 µM
[6] = system: Cryptococcus neoformans; conditions: Concentration 20 uM; ASSAY_TEST Inhibition of Fungal Growth; detection method Resazurin; Absorption (OD600-OD570); plate type 384well; NBS; CORNING #3640

Structure (SMILES): OC1CN2CC[C@H](O)[C@@H]2C(O)[C@@H]1O (stereo not given in full)
- Inhibition [1]: -15.58%
- Inhibition [2]: -6.5%
- Inhibition [3]: 3.63%
- Inhibition [4]: -1.47%
- Inhibition [5]: 2.3%
- Inhibition [6]: -9.42%

Structure (SMILES): COc1ccc(C(=O)O[C@H]2CC[C@@]3(C)[C@@H]4CC[C@H]5[C@]6(O)C[C@H](O)[C@@]7(O)[C@@H](CN8C[C@@H](C)CC[C@H]8[C@@]7(C)O)[C@]6(O)C[C@@]53OC24O)cc1OC
- Inhibition [1]: 16.97%
- Inhibition [2]: -4.41%
- Inhibition [3]: 7.62%
- Inhibition [4]: 3.66%
- Inhibition [5]: -1.53%
- Inhibition [6]: -9.31%

Structure (SMILES): COc1cccc2c1cc([N+](=O)[O-])c1c(C(=O)O)cc3c(c12)OCO3 [ARISTOLOCHIC ACID]
- Inhibition [1]: -13.97%
- Inhibition [2]: -2.12%
- Inhibition [3]: 5.35%
- Inhibition [4]: -1.07%
- Inhibition [5]: 8.48%
- Inhibition [6]: -6.51%

Structure (SMILES): COC1C(O)C(C)OC(OC2C(Oc3cccc4c(O)c5c(=O)oc6ccc(C)c7c(=O)oc(c34)c5c67)OC(C)C(O)C2O)C1O (stereo not given)
- Inhibition [1]: -17.7%
- Inhibition [2]: -6.91%
- Inhibition [3]: -0.53%
- Inhibition [4]: 2.04%
- Inhibition [5]: -2.79%
- Inhibition [6]: -9.89%

Structure (SMILES): C=C1C(=O)O[C@@H]2C[C@@H](C)[C@@H]3C=CC(=O)[C@@]3(C)[C@@H](O)[C@H]12 [HELENALIN]
- Inhibition [1]: 9.39%
- Inhibition [2]: -4.22%
- Inhibition [3]: 4.79%
- Inhibition [4]: 9.92%
- Inhibition [5]: 2.42%
- Inhibition [6]: -2.82%

Structure (SMILES): CC1CCC2C(C)C3C(CC4C5CC=C6CC(OC7OC(CO)C(O)C(OC8OC(CO)C(O)C(O)C8O)C7OC7OC(C)C(O)C(O)C7O)CCC6(C)C5CCC43C)N2C1.Cl (stereo not given)
- Inhibition [1]: -4.66%
- Inhibition [2]: -5.32%
- Inhibition [3]: -0.39%
- Inhibition [4]: 4.14%
- Inhibition [5]: -2.24%
- Inhibition [6]: -10.4%

Structure (SMILES): CC(=O)OC(C)(C)/C=C/C(=O)[C@](C)(O)[C@H]1[C@H](O)C[C@@]2(C)[C@@H]3CC=C4[C@@H](C=C(O)C(=O)C4(C)C)[C@]3(C)C(=O)C[C@]12C [CUCURBITACIN E]
- Inhibition [1]: -16.96%
- Inhibition [2]: -9.18%
- Inhibition [3]: 4.67%
- Inhibition [4]: -1.27%
- Inhibition [5]: -1.39%
- Inhibition [6]: -7.52%

Structure (SMILES): CC(O)CCC(=O)c1ccoc1 (stereo not given)
- Inhibition [1]: -1.39%
- Inhibition [2]: -6.14%
- Inhibition [3]: 1.51%
- Inhibition [4]: -0.54%
- Inhibition [5]: -0.15%
- Inhibition [6]: -5.46%

Structure (SMILES): C1CCC(NC2CCCCC2)CC1.COC1C(OC(=O)/C=C/C=C/C=C/C=C/C(=O)O)CCC2(CO2)C1C1(C)OC1CC=C(C)C (stereo not given)
- Inhibition [1]: 16.49%
- Inhibition [2]: -13.86%
- Inhibition [3]: 8.82%
- Inhibition [4]: -0.23%
- Inhibition [5]: 9.6%
- Inhibition [6]: -7.96%

Structure (SMILES): COc1ccc2c(c1O)-c1c(OC)c(OC)cc3c1C(C2)N(C)CC3 (stereo not given)
- Inhibition [1]: 23.71%
- Inhibition [2]: 2.34%
- Inhibition [3]: 4.51%
- Inhibition [4]: 6.13%
- Inhibition [5]: -0.15%
- Inhibition [6]: -10.21%

Structure (SMILES): CC1CCC2C(C)C(=O)OC3OC4(C)CCC1C32OO4 (stereo not given)
- Inhibition [1]: 7.59%
- Inhibition [2]: -3.18%
- Inhibition [3]: 7.05%
- Inhibition [4]: 14.85%
- Inhibition [5]: 23.7%
- Inhibition [6]: -16.17%

Structure (SMILES): CCN1C[C@]2(COC)[C@H](O)C[C@H](OC)[C@]34C1[C@H]([C@H](OC)[C@H]23)[C@]1(OC(C)=O)[C@H]2[C@@H](OC(=O)c3ccccc3)[C@](O)(C[C@H]24)[C@@H](OC)[C@@H]1O
- Inhibition [1]: 12.16%
- Inhibition [2]: -8.01%
- Inhibition [3]: 7.77%
- Inhibition [4]: 3.92%
- Inhibition [5]: -0.67%
- Inhibition [6]: -9.39%

Structure (SMILES): CCC/C=C/C=C/C(=O)OC1/C(=C/C(=O)OC)CC2CC(C(C)O)OC(=O)CC(O)CC3CC(OC(C)=O)C(C)(C)C(O)(CC4C/C(=C/C(=O)OC)CC(/C=C/C(C)(C)C1(O)O2)O4)O3 (stereo not given)
- Inhibition [1]: 15.23%
- Inhibition [2]: -8.5%
- Inhibition [3]: 2.2%
- Inhibition [4]: 8.82%
- Inhibition [5]: -7.78%
- Inhibition [6]: -7.31%

Structure (SMILES): CC(=O)O[C@@H]1[C@@H](O)C2=C3[C@]4(C)[C@@H]1C(C)(C)C(=O)C[C@@H]4[C@]3(O)[C@H](OC(C)=O)[C@@]1(C[C@@H]1C)C2=O
- Inhibition [1]: 17.09%
- Inhibition [2]: -6.85%
- Inhibition [3]: 0.22%
- Inhibition [4]: 10.98%
- Inhibition [5]: -0.55%
- Inhibition [6]: -8.42%

Structure (SMILES): CCCCCC(O)C1C(=O)OC(C)C(O)/C=C/C=C/C=C/C=C/C=C(\C)C(O)C(O)C(O)CC(O)CC(O)CC(O)CC(O)CC1O (stereo not given)
- Inhibition [1]: -5.29%
- Inhibition [2]: 1.14%
- Inhibition [3]: 2.6%
- Inhibition [4]: 3.06%
- Inhibition [5]: -5.54%
- Inhibition [6]: -5.55%
